The panel holds about 83,000 compounds, 20% with a hit somewhere; the sample as a whole holds those more often.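 Values shown are percent growth following 48 h exposure of cells in 96-well plates to a single concentration of compound; below 10 was considered active.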 The source made the active and inactive calls.
Columns and labels:
Experiment in all cases: NCI-60 one-dose screen, 48 h (100 = growth as untreated, 0 = no growth, -100 = all killed)
Conditions in all cases: 10 µM unless noted
BT-549 breast = test system: BT-549 breast
SW-620 colon = test system: SW-620 colon
MCF7 breast = test system: MCF7 breast
HCT-116 colon = test system: HCT-116 colon
HCC-2998 colon = test system: HCC-2998 colon
KM12 colon = test system: KM12 colon

Measured: growth

COc1cccc(-c2nn(-c3ccccc3)cc2-c2ccnc(N3CCN(C(=O)Nc4ccc(F)cc4)CC3)c2)c1
inactive: BT-549 breast 45.8% | SW-620 colon 74.1% | MCF7 breast 57.7% | HCT-116 colon 54.9% | HCC-2998 colon 95.4%

O=C(N/N=C/c1ccc(Cl)s1)c1[nH]c2ccc(Br)cc2c1-c1ccccc1
inactive: SW-620 colon 25% | HCC-2998 colon 19.9% | KM12 colon 10.5%
active: BT-549 breast -18.1% | MCF7 breast 7.95% | HCT-116 colon -27.5%

Cc1ccc(C(=O)Nc2cccc(C(F)(F)F)c2)cc1Nc1nc(-c2cnccn2)nc2c1cnn2C
inactive: BT-549 breast 143% | SW-620 colon 58.4% | MCF7 breast 73.2% | HCT-116 colon 35.6% | HCC-2998 colon 47.9% | KM12 colon 56.6%

O=C(c1ccc(Cl)cc1)C1[C@H](c2ccc(Cl)cc2)[C@@H](c2ccccc2)NC12C(=O)Nc1ccc(Br)cc12 (stereo not given in full)
inactive: BT-549 breast 61.4% | SW-620 colon 36.3% | MCF7 breast 15.8% | HCT-116 colon 13.2% | HCC-2998 colon 13.3% | KM12 colon 15.3%

N#Cc1ccc(C(=O)CSc2nc(Nc3ccc(S(N)(=O)=O)cc3)c3ccccc3n2)cc1
inactive: BT-549 breast 111% | SW-620 colon 103% | MCF7 breast 98.6% | HCT-116 colon 100% | HCC-2998 colon 119% | KM12 colon 107%

CC(=NNc1ncnc2ccccc12)c1ccc(S(C)(=O)=O)cc1
inactive: BT-549 breast 105% | SW-620 colon 104% | MCF7 breast 87.5% | HCT-116 colon 100% | HCC-2998 colon 111% | KM12 colon 102%

Fc1ccc(-c2cc3nc(C(Cl)Cl)nc(-c4ccccc4)n3n2)cc1
active: SW-620 colon -50.2% | MCF7 breast 8.55% | HCT-116 colon -54.7% | HCC-2998 colon -47.1% | KM12 colon -37.7%
inactive: BT-549 breast 46.5%

OC1CCN(CCCOc2c3ccccc3nc3c2oc2ccc(Cl)cc23)CC1
active: SW-620 colon 2.39% | MCF7 breast 2.99% | KM12 colon 1.06%
inactive: BT-549 breast 57.1% | HCT-116 colon 15.9% | HCC-2998 colon 21.9%

COc1ccc(NC2=C(Cl)C(=O)C(C)=C(C)C2=O)cc1OC
inactive: BT-549 breast 108% | SW-620 colon 101% | MCF7 breast 77.8% | HCT-116 colon 96.4% | KM12 colon 55.2%

CCC/C=C/C=C/C(=O)N[C@@H](Cc1cc(F)cc(F)c1)C(=O)N[C@@H]1C(=O)N2CCC[C@H]2C(=O)N2CCCC[C@H]2C(=O)N[C@@H](C)C(=O)N2C[C@H](C)C[C@H]2C(=O)O[C@H]1C
inactive: BT-549 breast 11.5% | SW-620 colon 32.5% | MCF7 breast 15% | HCT-116 colon 13.4% | HCC-2998 colon 24.1% | KM12 colon 33.3%

Cn1ccnc1C(=O)/C=C/c1ccc(NC(=O)Nc2ccccc2)cc1
active: BT-549 breast -3.85% | SW-620 colon 2.15% | MCF7 breast 6.81% | HCT-116 colon 3.54% | HCC-2998 colon -22% | KM12 colon 1.03%

CC(=O)Oc1ccccc1C(=O)Nc1cc(C(C)C)ccc1C
inactive: BT-549 breast 37.5% | SW-620 colon 23.8% | HCT-116 colon 11.3% | HCC-2998 colon 20.5% | KM12 colon 11.1%
active: MCF7 breast 9.56%

COC(=O)C1CCCN(S(=O)(=O)/N=C2\NC(=O)NC2=C(Cl)Cl)C1 (stereo not given)
inactive: BT-549 breast 118% | MCF7 breast 20.4% | HCT-116 colon 97.8% | HCC-2998 colon 111%
active: KM12 colon 4.95%

O=C1Nc2cc(Cl)ccc2/C1=C\c1ccc(OCc2ccc([N+](=O)[O-])cc2)cc1
inactive: BT-549 breast 77.5% | SW-620 colon 76.8% | MCF7 breast 61.3% | HCT-116 colon 68.2% | HCC-2998 colon 82.8% | KM12 colon 64.6%

CS(=O)(=O)c1ccc(-c2nc3ccccn3c2/C=N/Nc2nc(-c3ccc(Br)cc3)cs2)cc1
inactive: BT-549 breast 114% | SW-620 colon 98.2% | MCF7 breast 92.4% | HCT-116 colon 101% | HCC-2998 colon 120% | KM12 colon 101%

CC(=O)Oc1ccccc1C(=O)Nc1ccc(C(=O)/C=C/c2ccncc2)cc1
inactive: BT-549 breast 57.1% | HCC-2998 colon 13.3%
active: SW-620 colon 0.322% | MCF7 breast 2.69% | HCT-116 colon -72.5% | KM12 colon -31.9%

COc1ccc(N/N=C/c2c(-c3ccc(S(C)(=O)=O)cc3)nc3ccccn23)cc1
inactive: BT-549 breast 60.5% | SW-620 colon 30.1% | MCF7 breast 24.3% | HCT-116 colon 32.5% | HCC-2998 colon 49.3%

COc1ccccc1C(=O)CSc1nc(Nc2ccc(S(N)(=O)=O)cc2)c2ccccc2n1
inactive: BT-549 breast 111% | SW-620 colon 98.1% | MCF7 breast 44.6% | HCT-116 colon 77% | HCC-2998 colon 103% | KM12 colon 78.4%

C#C[C@]1(O)CC[C@H]2[C@@H]3CC=C4c5sc(Nc6ccc(Cl)cn6)nc5CC[C@]4(C)[C@H]3CC[C@@]21C
inactive: BT-549 breast 32.9% | SW-620 colon 29.5% | MCF7 breast 17.6% | HCT-116 colon 34.5% | HCC-2998 colon 80% | KM12 colon 38.9%

COc1ccc(C(=O)/C=C/c2ccc(OCc3ccc(Cl)cc3)c(OC)c2)cc1OC
inactive: BT-549 breast 62.1% | SW-620 colon 43.1% | MCF7 breast 20.4% | HCT-116 colon 20.8% | HCC-2998 colon 84.3% | KM12 colon 54.9%

N/C(=N\c1nc2c(Cl)cc(Cl)cc2s1)C(Cl)(Cl)Cl
inactive: BT-549 breast 110% | SW-620 colon 60.6% | MCF7 breast 24.8% | HCT-116 colon 51%
active: HCC-2998 colon -1.09% | KM12 colon 1.36%

CCOc1ccc2nc(NC(=O)c3ccc(C(F)(F)F)cc3)sc2c1
inactive: BT-549 breast 98.5% | SW-620 colon 103% | MCF7 breast 98.6% | HCT-116 colon 102% | KM12 colon 103%

Cn1cc(-c2cc(N)n3nc(-c4cn(C)c5ccc(Cl)cc45)cc3n2)c2cc(Cl)ccc21
inactive: BT-549 breast 117% | SW-620 colon 14.6% | MCF7 breast 17.3% | HCT-116 colon 75.5% | HCC-2998 colon 98.4% | KM12 colon 60.1%

COc1ccc(/C=C2\SC(=Nc3cc(C)[nH]n3)NC2=O)cc1
inactive: BT-549 breast 90.5% | SW-620 colon 97.1% | MCF7 breast 85.5% | HCT-116 colon 97.2% | HCC-2998 colon 99.8% | KM12 colon 89.8%

COc1ccc(C(=O)c2cc(C(=O)/C=C/c3c(Cl)cccc3Cl)c3cc(C)ccn23)cc1
inactive: BT-549 breast 119% | SW-620 colon 95.5% | MCF7 breast 98% | HCT-116 colon 99.8% | KM12 colon 100%

O=C(N/N=C/c1ccco1)c1[nH]c2ccc(Br)cc2c1-c1ccccc1
active: BT-549 breast -17.1% | HCT-116 colon -12.9%
inactive: SW-620 colon 24.8% | MCF7 breast 10.7% | HCC-2998 colon 23% | KM12 colon 12.8%

Cc1nc(-c2cc3ccccc3oc2=O)ccc1C(=O)/C=C/c1ccc(Cl)c(Cl)c1
inactive: BT-549 breast 108% | SW-620 colon 101% | MCF7 breast 86.3% | HCT-116 colon 103% | HCC-2998 colon 107% | KM12 colon 103%

C#Cc1nc(C2=C(C)C(O)CC2)cs1 (stereo not given)
inactive: BT-549 breast 119% | SW-620 colon 121% | MCF7 breast 85.1% | HCT-116 colon 111% | HCC-2998 colon 115% | KM12 colon 63.9%

CN1CCN(Cc2ccc(NC(=O)c3cncc(C#Cc4cnc5[nH]ncc5c4)c3)cc2C(F)(F)F)CC1
active: KM12 colon 6.81%
inactive: BT-549 breast 73.3% | SW-620 colon 11.5% | MCF7 breast 52.6% | HCT-116 colon 12.4% | HCC-2998 colon 45.7%

CS(=O)(=O)Nc1ccc(-c2nn(-c3ccc(S(C)(=O)=O)cc3)cc2/C=C/C(=O)c2ccc(NC(=O)CO[N+](=O)[O-])cc2)cc1
inactive: BT-549 breast 98.7% | SW-620 colon 113% | MCF7 breast 94.5% | HCT-116 colon 103% | HCC-2998 colon 101% | KM12 colon 106%

NS(=O)(=O)c1cccc(Nc2nc(SCC(=O)c3ccc(Br)cc3)nc3ccccc23)c1
inactive: SW-620 colon 63.7% | MCF7 breast 32.4% | HCT-116 colon 38.9% | HCC-2998 colon 86.1% | KM12 colon 69.7%
active: BT-549 breast -40.8%
